Pol eta inh-1: DNA polymerase eta (human) inhibition. 1.2% of 390,000 active. AID 588591. Potency, µM (top dose mostly 114 µM), without a hit: at the highest dose activity change, negative = inhibition, most hits filed as inhibitors. recombinant Pol eta, fluorescent DNA replication assay. Q9Y253; further: potency means the concentration at half of the fitted maximal effect; on the % scale 0 is the no-effect control and ±100 the full control effect
Target sequence (Q9Y253 whole entry, looked up): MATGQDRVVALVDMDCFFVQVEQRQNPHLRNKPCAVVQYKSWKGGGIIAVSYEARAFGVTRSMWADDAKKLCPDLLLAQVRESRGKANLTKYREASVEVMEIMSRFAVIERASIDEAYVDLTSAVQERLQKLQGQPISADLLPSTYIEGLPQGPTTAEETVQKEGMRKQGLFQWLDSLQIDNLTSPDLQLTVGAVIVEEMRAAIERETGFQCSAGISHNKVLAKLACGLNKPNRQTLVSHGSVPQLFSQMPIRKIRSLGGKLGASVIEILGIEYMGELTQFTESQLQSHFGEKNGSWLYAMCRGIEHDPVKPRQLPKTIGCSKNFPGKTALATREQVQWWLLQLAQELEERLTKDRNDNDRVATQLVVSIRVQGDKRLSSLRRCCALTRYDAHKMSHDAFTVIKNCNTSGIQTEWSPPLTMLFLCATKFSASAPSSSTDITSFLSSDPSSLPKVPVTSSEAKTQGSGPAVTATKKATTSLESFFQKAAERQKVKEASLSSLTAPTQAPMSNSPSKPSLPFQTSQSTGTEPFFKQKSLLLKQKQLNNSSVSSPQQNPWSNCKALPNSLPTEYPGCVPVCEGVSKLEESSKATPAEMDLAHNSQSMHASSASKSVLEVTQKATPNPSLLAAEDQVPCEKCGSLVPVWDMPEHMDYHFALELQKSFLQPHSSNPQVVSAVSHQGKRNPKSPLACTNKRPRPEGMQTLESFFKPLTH
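Pol eta at 10 nM preincubated with compounds 15 min at room temperature; reaction started with fluorescent substrate (50 nM final) and read kinetically at 0 and 10 min.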
PI5P4K alpha inh: blocks human PI5P4K alpha kinase activity | P48426 | PI5P4Kalpha enzyme, ADP-Glo luminescence, 60 min; stronger effect = lower value | max response, % | 1.2% of 330,000 active | AID 652105; active means max response of -50% or lower; inconclusive means between -30% and -50%; inactive means -30% or higher; further: value at the top dose of about 77 µM; on the % scale 0 is the no-effect control and ±100 the full control effect
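Reactions run in 0.038 M HEPES pH 7.4, 0.28 mM EGTA, 0.1% CHAPS and 5% DMSO, with PI5P4Kalpha, substrate, compound and 5 microM ATP final, one hour at room temperature. Readout is ADP-Glo luminescence.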
Pol kappa inh-1: inhibitors of human DNA polymerase kappa | purified Pol kappa, fluorescent DNA synthesis assay, 10 min | Potency, µM (titrated, usually from 107 µM), for the others: at the top dose activity, negative = inhibition, actives largely listed as inhibitors | 0.53% of 400,000 active | AID 588579; further: potency means the concentration at half of the fitted maximal effect; on the % scale 0 is the no-effect control and ±100 the full control effect
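10 nM Pol kappa was preincubated with compounds for 15 min at room temperature. Reaction started with 50 nM (final) substrate. Fluorescence read kinetically at 0 and 10 min.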
POLI inh: inhibitors of human DNA polymerase iota. Pol iota fluorescent replication assay, 10 min. Potency, µM (titrated, usually from 115 µM), for inactives: at the top dose activity, negative = inhibition, usual class: inhibitors. 1% of 390,000 active; further: potency means the concentration at half of the fitted maximal effect
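Pol iota at 10 nM preincubated 15 min with compounds at room temperature; reaction started with fluorescent substrate, 50 nM final. Fluorescence read kinetically at 0 and 10 min; buffer-only wells as negative control.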
PI4K2A inh: blocks human PI4K2A kinase activity; 0.13% of 420,000 active; activity change, negative = inhibition, % at 76.9 µM; Q9BTU6; purified PI4K2A, ADP-Glo luminescence, 1 h; stronger effect = lower value; in the data active means activity change below about -50%; inconclusive means mostly about -30% to -49%;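 further: -100% = wells without enzyme as full effect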
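Compounds are screened against recombinant PI4K2A using PI as substrate and ATP, the latter dispensed at 300 microM. Reactions run one hour at ambient temperature before ADP-Glo detection; full inhibition defined by wells lacking enzyme.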
POLB inh: inhibitors of human DNA polymerase beta; Pol beta primer extension/strand displacement, fluorescence kinetic; Potency, µM (series often up to 114 µM), without a hit: top-dose activity change, negative = inhibition, most hits filed as inhibitors; 1.3% of 340,000 active; P06746; AID 485314; further: potency means the concentration at half of the fitted maximal effect; on the % scale 0 is the no-effect control and ±100 the full control effect
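Curves were derived by four-parameter Hill fits of normalized qHTS data. The kinetic fluorescent primer-extension read was taken at 0 and 10 min after 50 nM substrate, following a 15 min room-temperature preincubation of 10 nM enzyme with compounds.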
GALK inh confirm: galactokinase (human) inhibition, confirmation; purified GALK, Kinase-Glo ATP depletion luminescence; 70% of 150 active; AID 2015; Potency, µM (highest dose often 115 µM), for the others: at the highest dose activity, negative = inhibition, hits mostly inhibitors; shares compounds with Pol eta inh-1
Redox cycling: counter-screen for GALK inhibitors: redox cycling H2O2 generation. shares compounds with Pol eta inh-1. Phenol red-HRP H2O2 redox cycling, absorbance 600 nm. Potency, µM (titrated, usually from 115 µM), for inactives: at the highest dose activity change, negative = H2O2 signal, actives largely listed as inhibitors. 40% of 150 active. AID 2035
HEK293 viability: HEK-293 cytotoxicity, GALK inhibitor secondary | 10% of 170 active | Potency, µM (highest dose often 46.1 µM), for inactives: top-dose activity change, negative = cytotoxicity, usual class: inhibitors | shares compounds with Pol eta inh-1 | HEK-293 viability, ATP luminescence (CellTiter-Glo), 24/48 h | AID 2547; further: potency means the concentration at half of the fitted maximal effect; on the % scale 0 is the no-effect control and ±100 the full control effect
Pol kappa inh-2: confirmation of human DNA polymerase kappa inhibitors. purified Pol-kappa, fluorescent strand-displacement substrate. shares compounds with Pol eta inh-1. 76% of 920 active. Potency, µM, actives largely listed as inhibitors; further: potency means the concentration at half of the fitted maximal effect
Pol eta inh-2: Pol eta (human) inhibition, cherry-pick confirmation. shares compounds with Pol eta inh-1. Pol eta primer extension, TAMRA/BHQ fluorescence, 10 min. Potency, µM, hits mostly inhibitors. 64% of 2,600 active. AID 720502; further: potency means the concentration at half of the fitted maximal effect
Numbers without * were called inactive; [ ] = dose if it differs, or a comment. Hits are enriched below; roughly 2.8% of the tested compounds scored in any of these assays. Unless noted, the call rests on the fitted dose curve; in most records, active means well fitted curve in the direction sought with a large enough effect; inconclusive means small, poorly fitted or top-dose-only effect, or another doubt; inactive means no such curve, though single readings can be large; an effect the other way counts as inactive or inconclusive.

What do the screens show for `O=C1CC(c2ccccc2)=NN1c1ccccc1`?
Pol eta inh-1: -3.8%; PI5P4K alpha inh: 3.6; Pol kappa inh-1: -18.6%; POLI inh: -31.1%; PI4K2A inh: -15.3

What do the screens show for `CC(=O)N1CCc2c(sc(NC(=O)c3ccc([N+](=O)[O-])o3)c2C#N)C1`?
Pol eta inh-1: 20µM*; PI5P4K alpha inh: inconclusive; Pol kappa inh-1: inconclusive; POLI inh: inconclusive; PI4K2A inh: -5.7; POLB inh: inconclusive; Pol eta inh-2: inconclusive

Results for O=C(O)c1cc(-c2ccco2)nc2cc3ccccc3cc12 ?
Pol eta inh-1: 20µM*; PI5P4K alpha inh: inconclusive; Pol kappa inh-1: 79.4µM*; POLI inh: inconclusive; PI4K2A inh: -4.2; POLB inh: 11.2µM*; Pol eta inh-2: 75.7*

What do the screens show for `CC(Oc1ccccc1)C(=O)N[C@@H]1C(=O)N2[C@@H]1SC(C)(C)[C@@H]2C(=O)OCc1ccccc1` (stereo partly drawn)?
Pol kappa inh-1: -0.8%; POLI inh: 4.6%

What do the screens show for `Cc1cc(CNC(=O)c2cccc3c2C(=O)c2ccc(-c4ccc(F)cc4OCc4ccccc4)cc2S3(=O)=O)c(C(F)(F)F)o1`?
Pol eta inh-1: 20µM*; PI5P4K alpha inh: -27.3; Pol kappa inh-1: 79.4µM*; POLI inh: 39.8µM*; PI4K2A inh: -8.6; Pol eta inh-2: 53.6*

Results for COc1ccc2c(c1)c(=O)oc1c(C)c(OC(C)C(=O)N[C@@H](Cc3c[nH]c4ccc(O)cc34)C(=O)O)ccc12 (stereo partly drawn) ?
Pol eta inh-1: 20µM*; PI5P4K alpha inh: -15.7; Pol kappa inh-1: inconclusive; POLI inh: inconclusive; PI4K2A inh: 3.3; POLB inh: inconclusive; Pol eta inh-2: 47.8*

What do the screens show for `Cc1ccc(S(=O)(=O)N(CC(=O)N/N=C/c2ccco2)Cc2ccccc2)cc1`?
Pol eta inh-1: -18.2%; Pol kappa inh-1: 14.1%; POLI inh: 56.9%; PI4K2A inh: 6.4; POLB inh: -16.4%

What do the screens show for `Cc1ccccc1Nc1c(-c2ccc(N3CCOCC3)cc2)nc2ccc(Br)cn12`?
Pol eta inh-1: -16.7%; Pol kappa inh-1: -3.6%; POLI inh: 1.1%; PI4K2A inh: -3.2; POLB inh: 19.4%

How did CC1=NN(c2nc(-c3ccccc3)cs2)C(=O)C1 do in these assays?
Pol eta inh-1: 50.1µM*; PI5P4K alpha inh: -27.6; Pol kappa inh-1: -36.2%; POLI inh: inconclusive; PI4K2A inh: -10.9; POLB inh: -1.3%; Pol eta inh-2: inconclusive

Results for COCCn1c(SCc2nc3sc(C(=O)OC)c(C)c3c(=O)[nH]2)nc2ccccc21 ?
Pol eta inh-1: inconclusive; PI5P4K alpha inh: -20.7; Pol kappa inh-1: -1.0%; POLI inh: 3.6%; PI4K2A inh: -1.4; POLB inh: -4.9%

What do the screens show for `CCOC(=O)C1CCN(c2nc(N)c3c(N)nc(SCC(=O)O)cc3c2C#N)CC1`?
Pol eta inh-1: 7.08µM*; PI5P4K alpha inh: -87.8*; Pol kappa inh-1: 35.5µM*; POLI inh: 25.1µM*; PI4K2A inh: inconclusive; POLB inh: 28.2µM*; GALK inh confirm: 66.8µM*; Redox cycling: 18.8µM*; HEK293 viability: -13.7%

What do the screens show for `O=C(NC1CCCCC1)C(C1CC1)n1c(=O)c(-c2ccco2)nc2ccccc21` (stereo not drawn)?
PI5P4K alpha inh: inconclusive; PI4K2A inh: -7.7

What do the screens show for `COc1ccc(C(=O)O/N=C(\C)c2nccs2)cc1`?
Pol eta inh-1: -12.5%; PI5P4K alpha inh: inconclusive; Pol kappa inh-1: 4.4%; POLI inh: 46.3%; PI4K2A inh: inconclusive; POLB inh: 1.2%

How did O=C(CSc1nc2c(oc3ccccc32)c(=O)n1Cc1ccco1)Nc1ccccc1Cl do in these assays?
Pol eta inh-1: -0.7%; Pol kappa inh-1: 5.4%; POLI inh: -0.5%; PI4K2A inh: -5.1; POLB inh: 13.2%

What do the screens show for `Cc1cc(F)ccc1C(O)c1ncc(-c2ccccc2Cl)[nH]1` (stereo not drawn)?
PI5P4K alpha inh: 2.0; PI4K2A inh: 2.6

Results for c1ccc2c(c1)SCc1c-2[nH]c2ccccc12 ?
Pol kappa inh-1: 4.9%[60.1 µM]

How did CCN1C(=O)/C(=C\c2ccc(-c3ccc([N+](=O)[O-])cc3OC)o2)SC1=Nc1cccc(C(=O)O)c1 do in these assays?
Pol eta inh-1: 28.2µM*; PI5P4K alpha inh: -50.2*; Pol kappa inh-1: -35.8%; POLI inh: inconclusive; PI4K2A inh: -19.8; POLB inh: inconclusive; Pol eta inh-2: 75.7*

How did O=C(O)c1ccc(-n2c(/C=C\c3ccc(O)cc3)nc3ccccc3c2=O)cc1 do in these assays?
Pol eta inh-1: -9.8%; Pol kappa inh-1: -0.9%; POLI inh: -6.7%; PI4K2A inh: -2.3; POLB inh: -4.1%

What do the screens show for `Nc1ncnc2c1ncn2C1O[C@H](CO)[C@@H](O)[C@@H]1O` (stereo partly drawn)?
Pol eta inh-1: -0.8%; PI5P4K alpha inh: -2.2; Pol kappa inh-1: -22.8%; POLI inh: -8.5%; PI4K2A inh: -11.6

Results for Cc1ccc(NC(=O)CSc2ncnc3c2sc2ccccc23)cc1C ?
Pol eta inh-1: -13.0%; Pol kappa inh-1: -10.8%[60.1 µM]; POLI inh: 21.9%; PI4K2A inh: -0.6; POLB inh: -16.3%

Assay outcomes: PubChem BioAssay, National Center for Advancing Translational Sciences (NCATS)
